About 2,500 (5.3%) of roughly 47,000 compounds were called active. Cut-off read from the data, not from the text of the source: active = inhibition above about 30%; inactive = the rest. For the sample, actives were picked, then their nearest neighbours and some compounds at random.
Each compound was assayed against Ubiquitin carboxyl-terminal hydrolase 30 (Homo sapiens) (UniProt Q70CQ3) (assay: inhibitors of human USP30 deubiquitinase (AID 1645860)). Conditions: purified USP30, Ub-rhodamine cleavage fluorescence; at 25 µM; stronger effect = higher value.
Sequence of Ubiquitin carboxyl-terminal hydrolase 30 (Homo sapiens) (Q70CQ3 whole entry, looked up): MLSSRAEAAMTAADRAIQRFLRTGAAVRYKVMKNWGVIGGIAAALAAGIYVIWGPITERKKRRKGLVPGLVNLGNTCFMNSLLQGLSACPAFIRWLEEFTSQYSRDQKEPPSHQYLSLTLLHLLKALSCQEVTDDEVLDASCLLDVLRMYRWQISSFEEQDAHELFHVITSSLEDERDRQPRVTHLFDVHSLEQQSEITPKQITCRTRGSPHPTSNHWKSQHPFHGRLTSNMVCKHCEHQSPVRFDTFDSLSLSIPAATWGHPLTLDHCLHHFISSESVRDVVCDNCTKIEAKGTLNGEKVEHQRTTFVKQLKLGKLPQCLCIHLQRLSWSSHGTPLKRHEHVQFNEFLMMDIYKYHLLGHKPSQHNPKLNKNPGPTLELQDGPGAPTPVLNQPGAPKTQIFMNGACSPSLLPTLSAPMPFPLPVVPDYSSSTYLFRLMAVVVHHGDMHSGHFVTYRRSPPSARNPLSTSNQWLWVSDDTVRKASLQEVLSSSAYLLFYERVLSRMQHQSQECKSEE

inhibition, active:
Cc1cccc(NC(=O)Cn2c(C)ccc(NC(=O)Nc3cccc(C)c3)c2=O)c1 34.8%
O=C(Nc1cc(C(F)(F)F)ccc1-n1cnc2ccccc21)c1ccc(S(=O)(=O)N2CCCCC2)cc1 32.6%
O=C(Nc1cccc(-c2cccc(F)c2)c1)C1CCN(Cc2cccc3c2OCO3)CC1 36.9%
Cc1ccc(-c2noc(-c3cccc(OCC(=O)N(C)C)c3)n2)cc1 53.1%
COc1ccc(NC(=O)c2sc(N3CCOCC3)nc2-c2ccccc2)c(OC)c1 48.1%
CSc1cccc(NC(=O)CCn2c(=O)c3cccn3c3ccccc32)c1 32.6%
O=C(NCCc1ccccc1)c1ccc2c(=O)n(Cc3ccco3)c(=O)n(Cc3cccc([N+](=O)[O-])c3)c2c1 66.4%
Cc1cccc(NC(=O)Nc2ccc3c(c2)N(S(=O)(=O)c2ccccc2)CC3)c1C 30.5%
Cc1ccc(NC(=O)CCOc2ccccc2)cc1S(=O)(=O)Nc1ccccc1Cl 30.4%
CCc1ccc(-n2nnc(C(=O)Nc3nnc(CC)s3)c2C)cc1 30.5%
CCCc1cc(=O)oc2cc(OCC(=O)NCc3ccc(OC)cc3)ccc12 62.1%
Clc1cc2nc(N3CCN(c4ccccn4)CC3)c3nncn3c2cc1Cl 36.4%
CC(C)NC(=O)CN1C(=O)CC(C)Sc2ccc(S(=O)(=O)N3CCCCC3)cc21 (stereo unspecified) 86.3%
CC(C)Cc1cc(-c2nn3c(-c4ccccc4Cl)nnc3s2)n[nH]1 40.6%
Cc1cc(C)n(-c2ccc(C(=O)Nc3ccccc3C(C)C)nn2)n1 34.9%
CC(C)Cc1nc2sc3c(N(CCO)Cc4ccccc4)ncnc3c2c2c1COC(C)(C)C2 34.9%
COc1cc(Cl)c(NC(=O)c2cc(-c3ccccn3)n[nH]2)c(OC)c1 31.5%
O=C(Nc1cccc(S(=O)(=O)N2CCCCCC2)c1)c1ccc(N2CCOCC2)c([N+](=O)[O-])c1 47.3%
Cc1ccc(-n2cc(-c3noc(C(=O)Nc4ccc(F)cc4C)n3)nn2)cc1 36.9%

inhibition, inactive:
Cc1cc(Nc2ncc(C)s2)cc(C2CCCN2c2ncccn2)n1 (stereo unspecified) -49.2%
CC(C)(C)CC(=O)N1CCN(c2ccc(N3CCCC3)nn2)CC1 -15.1%
CCN1CCN(C(=O)c2cnn(-c3cc(-c4nc(C5CC5)no4)ccn3)c2C)CC1 1.81%
C=C1C(=O)O[C@H]2C=C(C)C=C[C@@]3(C)CC[C@@]1(O)[C@H]23 7.94%
CCOc1ncccc1C(=O)NNC(=O)c1cn(-c2ccccc2)nc1-c1ccccc1 -0.192%
Cc1oc(-c2ccccc2)nc1C(=O)N(C)Cc1cccc(Cl)c1Cl -7.53%
CC(=O)N1CCCc2ccc(NC(=O)c3cccc([N+](=O)[O-])c3)cc21 16.5%
COC(=O)c1cc(NC(=O)c2cccnc2)ccc1N1CCOCC1 -17.6%
O=C(N[C@@H]1C[C@@H](Oc2cccc(F)c2)[C@H](O)[C@H]1N1CCCC1)C1CCOCC1 -0.94%
CNc1cc(C)nc(C2CN(C(=O)c3ccnn3C(C)C)CCO2)c1 (stereo unspecified) 15.8%
COc1ccc(C2=Nc3ncnn3C2=NCc2ccc(F)cc2)cc1OC 0.0164%
Cc1cc(O)c(=O)cc2c1C[C@H]1CC(C)(C)/C=C/C[C@@]3(C)Oc4cc(=O)c(O)cc(C)c4C[C@@H]3C[C@H](O)[C@]1(C)O2 -161%
Cn1cc(CCNC(=O)Nc2cc(F)ccc2F)c2cccnc21 -16.4%
O=C(Nc1ccc(N2CCN(c3ccccc3)C2=O)nc1)c1ccc2c(c1)OCO2 -9.55%
Cc1c(C)n2c(SCC(=O)N(C)c3ccccc3)nnc2[nH]c1=O 6.75%
COc1ccccc1-n1ccnc(NC(=O)c2cccc(F)c2)c1=O 11%
Cc1ccc(C)c(N2CCN(c3nc4ccc(Cl)cc4nc3-n3nc(C)cc3C)CC2)c1 -8.16%
O=c1c(S(=O)(=O)c2cc(F)cc(F)c2)c[nH]c2ccc(F)cc12 -13.9%
CCOc1ccc(Nc2cc(C(=O)NCCN3CCCC3)c3ccccc3n2)cc1 29.9%
CCOc1ccccc1N1CCN(C(=O)c2snc(-c3ccncc3)c2N)CC1 1.69%
CCOc1ccc(N(CC(=O)Nc2ccc(S(=O)(=O)Nc3cc(C)ccc3C)cc2)S(C)(=O)=O)cc1 1.87%
c1ccc(-c2csc3ncnc(NC4CCCc5ccccc54)c23)cc1 (stereo unspecified) -52.1%
Cn1ncc2c1CCCN(C(=O)Cc1ccccc1F)C2 10.7%
Cc1nn(-c2ccccc2)c(C)c1S(=O)(=O)N1CCN(c2ccccn2)CC1 -17.2%
O=C(Cn1cc(S(=O)(=O)Cc2ccccc2Cl)c2ccccc21)N1CCCCCC1 -0.265%
O=C(Nc1ccccc1)c1ccc2c(c1)OCCCO2 3.42%
COc1ccc(CCNC(=O)c2ccc3ccccc3c2)cc1OC -12.8%
O=C(Nc1nnc(-c2cccs2)o1)C1CCCCC1 10.9%
O=C(NC1CCCC1)c1csc(C(=O)N2CCCC2)n1 3.97%
Cc1cccc(NC(=O)c2cccn2Cc2noc(C3CC3)n2)n1 -19.2%
C[C@]12C(=O)N(c3cccc(C(=O)NCCN4CCOCC4)c3)C(=O)N1CCc1c2[nH]c2ccccc12 12.9%
CC(C)[C@H](NC(=O)N1CCn2c1nc1ccccc12)C(=O)NC1CC1 16%
COc1cccc(Nc2nc(N3CCCCC3)nc3c2cnn3C)c1 -24.2%
COc1cc2[nH]c(=O)n(Cc3ccc(C(=O)N4CCN(c5ccccn5)CC4)cc3)c(=O)c2cc1OC 9.66%
COC(=O)c1ccccc1NC(=O)Cn1cc(S(=O)(=O)Cc2ccc(C)cc2)c2ccccc21 -13.4%
O=C(CCCn1c(=O)c2ccccc2n(Cc2ccccc2F)c1=O)NC1CCCC1 15.8%
COc1ccc(NC(=O)Cc2noc(-c3cccc(OC)c3)n2)cc1 -26.6%
O=C1Nc2cc(C(=O)N3CCC4(CC3)OCCO4)ccc2N2C(=O)CCC12 (stereo unspecified) 1.12%
Cc1ccc(NC(=O)C(OC(=O)c2ccc(S(=O)(=O)N3CCCC3)cc2)c2ccccc2)cc1 (stereo unspecified) 0.818%
COc1ccc(CC(=O)Nc2ccc3c(c2)CN(C(=O)c2ccco2)CC3)cc1 19.1%
Cc1cnc(C(=O)N2CCC3(CC2)CC(OCC2CC2)CO3)cn1 (stereo unspecified) -3.6%
O=C(Nc1cnc(N2CCCC2)nc1)c1ccco1 -2.69%
CCn1nnc2c1C(COC)CN(C(=O)CC1=CCCCC1)C2 (stereo unspecified) -64.1%
CCc1nc(SCC(=O)Nc2cc(Cl)ccc2Cl)c2oc3ccccc3c2n1 20%
Cc1c(OCc2ccccc2)noc1C1CCN(CC(N)=O)CC1 6.2%
CC(C)N1CCN(C(=O)c2n[nH]c3c2CCCC3)CC1 -5.42%
O=C(Cc1ccccc1)N1CCc2[nH]nc(-c3ccc(F)cc3)c2C1 -4.25%
CCN1CCN(S(=O)(=O)c2ccc3c(c2)CC(C)N3C(=O)C2CC2)CC1 (stereo unspecified) 2.83%
COCCSc1ccc(-c2cccnc2)nn1 1.49%
CSc1ncccc1C(=O)Nc1ccnn1C(C)c1ccncc1 (stereo unspecified) -23%
Fc1cc(F)cc(CNc2cc(-n3ccnc3)ncn2)c1 0.587%
CC(=O)c1cccc(Nc2c(C(=O)N3CCCC3)cnc3nc(C)ccc23)c1 -35.8%
CN(CC(=O)Nc1ccc(F)cc1Cl)Cc1ccc2c(c1)OCO2 -9.47%
COc1ccc(-c2nc(-c3nnn(Cc4cccc(F)c4)c3C)no2)cc1 8.22%
COc1ccc(CNC(=O)c2cccc3cccnc23)cc1 -9.33%
CN1CCN(C(=O)C2=NOC3(CCCNC3)C2)C(c2ccccc2)C1 (stereo unspecified) -3.49%
Cc1nn(-c2ccc(F)cc2)c2c1C(C(=O)c1cc3ccccc3o1)CC(=O)N2 (stereo unspecified) -18.2%
CN(C)C(=O)C1CN(C(=O)c2n[nH]c3c2CCCC3)CC12CCOCC2 (stereo unspecified) -5.3%
CC(C(=O)N1c2ccccc2NC(=O)C1(C)C)N1CCCC1c1ccc2c(c1)OCCO2 (stereo unspecified) -221%
Cc1ccccc1CC(=O)Nc1ccc(-n2ccnc2C)nc1 -47.4%
CC(C)c1nc2oc3c(N4CCN(CCO)CC4)ncnc3c2c2c1CCC2 18.4%
O=C(C1CCCN(S(=O)(=O)c2ccc(Cl)cc2)C1)N1CCOCC1 (stereo unspecified) 25.3%
c1ccc(Cn2nnc3c(N4CCCCC4)ncnc32)cc1 3.44%
Cc1cnc(N2CCC3(CC(=O)N(c4cccnc4)C3)C2)nc1 (stereo unspecified) -20.9%
O=C(NCc1ccccn1)C1CCCN(c2ccc(-c3ccccc3)nn2)C1 (stereo unspecified) 23.1%
Cc1cc(F)ccc1NC(=O)c1cc(C2CC2)n2nccc2n1 -33.1%
COc1cccc(CNC(=O)c2ccc(-c3cncnc3)nc2)c1 17.3%
O=C1COc2ccccc2N1Cc1noc(-c2ccccc2)n1 11.5%
COc1cccc(C2C(C(=O)Nc3ccccc3C)=C(C)Nc3ncnn32)c1OCc1ccccc1 (stereo unspecified) -8.1%
O=C(CSc1nccn1C1CCCCC1)Nc1ccccc1F 24.6%
CC(NC(=O)c1nc2n(n1)-c1ccccc1S(=O)(=O)N2)c1cc2ccccc2o1 (stereo unspecified) 0.0682%
Cc1ccc2c(c1)C(c1ccc(F)cc1)N(C(=O)CC1CCCCC1)CC(=O)N2 (stereo unspecified) 26.9%
